Measured values taken from the supplement of paper PMC10646978.
± gives the standard deviation.

Key:
Conditions in all cases: modulator concentration 10 µM
[1] = tested on: RAW-Dual (murine macrophage reporter line); experiment: NF-kB reporter (SEAP) activity fold change vs agonist alone; higher = enhanced NF-kB activity
Outline: (§1)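 Overnight stimulation with a PRR agonist followed pre-incubation for 1 hour at 37 °C with compound at 10 μM final. This was done in RAW-Dual murine macrophage reporter cells seeded at 50 000 per well in 384-well plates. NF-κB (SEAP, QUANTI-Blue absorbance at 620 nm) and IRF (Lucia luciferase, QUANTI-Luc luminescence) were read from the supernatant. Each reporter's fold change relative to the mean agonist-only control on the same plate was averaged over replicate plates.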

[2] = tested on: RAW-Dual (murine macrophage reporter line); experiment: IRF reporter (Lucia luciferase) activity fold change vs agonist alone; higher = enhanced IRF activity
Outline: as §1

[3] = tested on: RAW-Dual (murine macrophage reporter line); experiment: viability score (confluency relative to resting cells, overnight) (fraction); higher = more viable, active = viable (0.7 or more)
Outline: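 A compound met the cutoff when both of two confluency masks exceeded 70% of resting cells. Those masks were made with IncuCyte software from IncuCyte images of RAW-Dual macrophages treated overnight at 10 μM final. This is the basis of the viability score, which is confluency relative to resting cells.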

[4] = agonist: CpG ODN 1826 0.5 ug/mL

SMILES | NF-kB reporter [1, 4] | NF-kB reporter ([1]; agonist: LPS 0.1 ug/mL) | NF-kB reporter ([1]; agonist: MPLA […]) | IRF reporter ([2]; agonist: 3'3'-cGAMP 10 ug/mL) | IRF reporter ([2]; agonist: LPS 0.1 ug/mL) | IRF reporter ([2]; agonist: MPLA […]) | viability score [3]
O=C(c1cc2ccccc2o1)N1CC(N2C(=O)CNC2=O)C1 | 1.17 ± 0.28 | 1.04 ± 0.081 | 1.06 ± 0.077 | 0.933 ± 0.038 | 1.12 ± 0.15 | 1.33 ± 0.13 | 0.989 (active)
CCOc1cc2ncc(C#N)c(Nc3ccc(F)c(Cl)c3)c2cc1NC(=O)/C=C/CN(C)C | 0.714 ± 0.27 | 0.512 ± 0.048 | 0.445 ± 0.097 | 0.158 ± 0.019 | 0.374 ± 0.04 | 0.22 ± 0.019 | 0.968 (active)
O=C(C1=C(O)C(=O)N(c2nccs2)C1c1ccccc1)c1cc2ccccc2o1 (stereo not given) | 0.928 ± 0.054 | 1.57 ± 0.12 | 0.97 ± 0.062 | 0.664 ± 0.026 | 0.967 ± 0.19 | 0.885 ± 0.082 | 0.997 (active)
c1ccc(CCn2c(COc3ccccc3)nc3ccccc32)cc1 | 1.01 ± 0.16 | 0.987 ± 0.13 | 1.16 ± 0.16 | 1.21 ± 0.043 | 1.24 ± 0.16 | 1.34 ± 0.29 | 1.01 (active)
CN1CCC(=C2c3ccccc3CCn3c(C=O)cnc32)CC1 | 0.766 ± 0.11 | 1.24 ± 0.12 | 0.971 ± 0.1 | 0.875 ± 0.04 | 1.1 ± 0.14 | 0.943 ± 0.29 | 1 (active)
COc1ccccc1OCC(=O)NCC1CCN(C(C)C)CC1 | 1.12 ± 0.062 | 1.07 ± 0.099 | 0.92 ± 0.049 | 1.09 ± 0.099 | 1.13 ± 0.21 | 1.05 ± 0.34 | 0.991 (active)
CC(=NOCON=C(C)c1ccc(Cl)c(Cl)c1)c1ccc(Cl)c(Cl)c1 | 0.944 ± 0.057 | 0.993 ± 0.086 | 0.936 ± 0.07 | 0.974 ± 0.034 | 1.38 ± 0.14 | 1.18 ± 0.1 | 1.01 (active)
O=c1cc(-c2ccc(O)c(O)c2)oc2cc(O)cc(O)c12 [Prestw-870] | 1.08 ± 0.18 | 1.21 ± 0.12 | 2 ± 0.16 | 0.181 ± 0.0054 | 0.663 ± 0.14 | 0.61 ± 0.065 | 0.995 (active)
COc1cccc(-n2c(SCc3ccc(F)cc3)nc3c([nH]c4ccccc43)c2=O)c1 | 0.568 ± 0.034 | 1.14 ± 0.077 | 0.693 ± 0.06 | 0.717 ± 0.033 | 1.33 ± 0.15 | 0.902 ± 0.13 | 0.972 (active)
CCN1CCN(Cc2c(O)ccc3c2OC(=Cc2ccc(C)cc2)C3=O)CC1 | 1.05 ± 0.078 | 1.03 ± 0.14 | 1.2 ± 0.028 | 0.945 ± 0.058 | 0.967 ± 0.12 | 1.06 ± 0.13 | 0.995 (active)
Cl.OC(CCCN1CCCCC1)(c1ccccc1)c1ccccc1 | 0.856 ± 0.037 | 0.895 ± 0.088 | 0.982 ± 0.061 | 1.63 ± 0.092 | 1.1 ± 0.3 | 1.08 ± 0.47 | 0.998 (active)
Cn1c(=O)[nH]c2nnc(-c3cccnc3)nc2c1=O | 1.09 ± 0.2 | 0.961 ± 0.084 | 0.975 ± 0.081 | 0.927 ± 0.03 | 1.22 ± 0.12 | 1.31 ± 0.13 | 0.881 (active)
CCOc1ccc2c(c1)C(C)=CC(C)(C)N2 [Prestw-765] | 0.892 ± 0.098 | 1.07 ± 0.055 | 1.11 ± 0.029 | 0.812 ± 0.065 | 0.967 ± 0.052 | 0.997 ± 0.082 | 1 (active)
O=C(O)c1cc(Nc2ccnc3cc(Cl)ccc23)ccc1O | 1.04 ± 0.082 | 1.02 ± 0.088 | 0.932 ± 0.044 | 0.963 ± 0.05 | 1.02 ± 0.056 | 0.96 ± 0.18 | 1 (active)
COc1ccc(CN2CCN(C(c3ccc(F)cc3)c3ccc(F)cc3)CC2)c(OC)c1OC.Cl.Cl | 0.742 ± 0.032 | 0.927 ± 0.084 | 0.916 ± 0.049 | 0.604 ± 0.038 | 1.02 ± 0.24 | 1.17 ± 0.47 | 0.985 (active)
S=c1n(CN2CCOCC2)nc(-c2ccccc2Cl)n1-c1ccccc1 | 1.06 ± 0.059 | 0.985 ± 0.067 | 0.947 ± 0.074 | 0.944 ± 0.047 | 1.32 ± 0.18 | 1.16 ± 0.13 | 0.993 (active)
COc1c(C)cnc(Cn2cccc(-c3nc(C)no3)c2=O)c1C | 0.826 ± 0.2 | 0.937 ± 0.092 | 0.967 ± 0.061 | 0.95 ± 0.033 | 0.995 ± 0.18 | 1.1 ± 0.22 | 0.997 (active)
O=C(CC12CC3CC(CC(C3)C1)C2)N1CCCCC1 | 0.863 ± 0.064 | 0.99 ± 0.11 | 0.949 ± 0.056 | 1.1 ± 0.037 | 1.53 ± 0.1 | 1.23 ± 0.15 | 0.911 (active)
COC(=O)C1=C(C)N(Cc2ccccc2)C(=O)C1 | 1.06 ± 0.17 | 1.1 ± 0.14 | 0.984 ± 0.18 | 0.96 ± 0.039 | 1.32 ± 0.15 | 1.42 ± 0.3 | 0.623 (inactive)
NC(=O)Cn1c(COc2ccccc2Cl)nc2ccccc21 | 1.35 ± 0.32 | 1.03 ± 0.051 | 0.96 ± 0.07 | 1.01 ± 0.034 | 1.26 ± 0.16 | 1.27 ± 0.21 | 0.994 (active)
COc1c(OC)c2occc2c2oc(=O)ccc12 | 1.14 ± 0.32 | 0.86 ± 0.083 | 0.941 ± 0.059 | 0.551 ± 0.018 | 0.586 ± 0.17 | 0.67 ± 0.07 | 0.968 (active)
Cc1nnc(C(C)C)n1C1CC2CCC(C1)N2CC[C@H](NC(=O)C1CCC(F)(F)CC1)c1ccccc1 (stereo not given in full) | 0.928 ± 0.07 | 1.05 ± 0.069 | 1.03 ± 0.051 | 1.08 ± 0.2 | 0.973 ± 0.087 | 1.03 ± 0.11 | 1 (active)
FC(F)(F)c1ccc(CN2CCCC(c3nc4ccccc4[nH]3)C2)cc1 (stereo not given) | 0.701 ± 0.27 | 0.876 ± 0.21 | 0.555 ± 0.2 | 0.693 ± 0.32 | 0.829 ± 0.19 | 0.967 ± 0.23 | 0.903 (active)
O=C(NN=Cc1ccc(O)c(O)c1)c1cc2ccccc2cc1O | 0.35 ± 0.03 | 0.729 ± 0.075 | 0.589 ± 0.038 | 0.229 ± 0.017 | 0.909 ± 0.072 | 0.794 ± 0.18 | 0.997 (active)
CCN(CCO)CCCOc1ccc2c(Nc3cc(CC(=O)Nc4cccc(F)c4)n[nH]3)ncnc2c1 | 0.703 ± 0.17 | 0.902 ± 0.23 | 0.893 ± 0.098 | 0.982 ± 0.03 | 1.25 ± 0.25 | 1.18 ± 0.12 | 0.951 (active)
